Bioassay records deposited in PubChem by Center for Chemical Genomics, University of Michigan.
Dicer processing: inhibitors of Dicer pre-microRNA processing, primary screen, biochemical, cat-ELCCA, chemiluminescence. z-score at 25 µM. AID 1347074, 2019. cat-ELCCA pre-miR-21 Dicer processing; hits give high values. 6% of 47,000 active. Endoribonuclease Dicer (Homo sapiens), Q9UPY3; in the data active means z-score above about 3, passing the limit was not always enough;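 further: higher signal means more uncleaved substrate so more Dicer inhibition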
Of the large screens only hits and unclear results are named; the others gave an inactive call. Shown is part of a subset that was picked to be rich in hits.

COc1ccccc1N1C(=O)C2C3c4ccccc4C(c4ccccc43)C2C1=O (stereo unspecified)	none
Nc1nc2ccccc2n1CCOc1ccc2ccccc2c1	none
COc1cccc(/C=C2\SC(=S)NC2=O)c1OC	none
COc1cccc(C2C(C(=O)OC(C)C)=C(C)NC3=C2C(=O)CC(c2ccccc2)C3)c1OC (stereo unspecified)	Dicer processing 7.6
Cc1cc(=O)n(-c2ccc(O)cc2)[nH]1	none
N=C(N)SCc1ccccc1Cl	none
CN1CCc2cc(Cl)c(O)cc2[C@@H](c2ccccc2)C1	none
CCOC(=O)C(=CNc1cc(C2CC2)nn1C)C(=O)OCC	none
CC1(C)CC(=O)C(C(C2=C(O)CC(C)(C)CC2=O)c2ccc([N+](=O)[O-])s2)C(=O)C1 (stereo unspecified)	none
Oc1ccccc1C1=NN2C(C1)c1cc(Br)ccc1OC2c1ccsc1 (stereo unspecified)	Dicer processing 4.23
CCCC1=C(C(=O)OCC)C(c2cccc(F)c2)n2c(nc3ccccc32)N1 (stereo unspecified)	none
C=CCN1Cc2ccc(C(=O)O)cc2C1	Dicer processing 3.2
Nc1cccc(C(=O)CC2(O)C(=O)Nc3ccc(Br)cc32)c1 (stereo unspecified)	none
COc1cc2c(cc1OC)C1=C(C#N)CN(c3ccc(C)c(C)c3)CN1CC2	Dicer processing 4.5
COc1cccc(C2Nc3c(C)cccc3-c3cc(C)nn32)c1OC (stereo unspecified)	none
COc1ccc(C2C(C#N)=C(N)Oc3n[nH]c(C)c32)cc1OCc1ccc(Cl)cc1 (stereo unspecified)	none
N#C/C(=N\Nc1cc(C(F)(F)F)cc(C(F)(F)F)c1)S(=O)(=O)c1cccs1	none
c1nc(N2CCCC2)c2ccsc2n1	none
C=CCN1C(=O)C(O)(c2c[nH]c3ccccc23)c2ccccc21 (stereo unspecified)	none
CCCN1C(=O)C2(/C(=C(/O)c3ccc(OC)cc3)C(=O)C(=O)N2CCCOC)c2ccccc21 (stereo unspecified)	Dicer processing 3.1
CC(=O)c1cc(-n2nc3ccccc3n2)c(O)c(-n2nc3ccccc3n2)c1O	none
Cc1ccc2[nH]c(C)c(CN3CCCC(C)C3)c(=O)c2c1 (stereo unspecified)	none
CSc1scc2c1/C(=N/OC(C)=O)CC(C)(C)C2	none
CC(C)(C)c1cc2ncnc(N3CCOCC3)c2s1	none
CN(C1CCCCC1)S(=O)(=O)c1ccc(CNC(=O)c2ccccc2)s1	none
O=C(Nc1ccccc1SCc1noc(-c2cccs2)n1)c1cccc(C(F)(F)F)c1	none
COc1cc(C2Oc3c(OC)cccc3C3CC(c4cc(C)ccc4O)=NN32)ccc1O (stereo unspecified)	Dicer processing 14
CCCCCCCN=C(C1=C(O)C(=O)N(c2ccccc2)C1=O)c1ccccc1	none
Cc1ccc(NC(=O)/C(C#N)=C/c2cc(Br)cs2)cc1Cl	none
CCOc1ccc(OCC)c2sc(C)nc12	Dicer processing 3.2
CCc1ccc(C2Nc3ccccc3S(=O)(=O)N2Cc2ccccc2)cc1 (stereo unspecified)	none
COc1ccc(O)c(C2=NN3C(C2)c2cc(Cl)ccc2OC3c2ccncc2)c1 (stereo unspecified)	none
Oc1ccccc1C1=NN2C(C1)c1ccccc1OC2c1ccsc1 (stereo unspecified)	none
O=C1CCC(C(=O)O)C(Cc2ccccc2)C1 (stereo unspecified)	none
O=C(/C=C1/NCCS1)c1ccc(Cl)cc1	Dicer processing 3.8
NC(=O)C1CCN(C(=O)CCC(=O)O)CC1	Dicer processing 3.5
Nc1cc(C(F)(F)F)ccc1NCc1ccccc1	none
O=C1C(c2cccc([N+](=O)[O-])c2)=C(O)c2ccccc21	none
O=C1CCCc2c1cc(C(=O)NC1CCSC1=O)c(=O)n2-c1ccccc1 (stereo unspecified)	none
CCOC(=O)c1c(NC(=O)C(C)Oc2ccc(OC)cc2)sc2c1CCCC2 (stereo unspecified)	none
Cc1cc(Oc2nc3c(c(=O)n(C)c(=O)n3C)n2C)cc(C)c1Cl	Dicer processing 3.8
Cn1c(=O)c2c(nc(NC3CCCCC3)n2CC(O)COc2ccccc2)n(C)c1=O (stereo unspecified)	none
O=C(Cc1ccccc1)N(c1ccc2oc(=O)sc2c1)S(=O)(=O)c1ccccc1	Dicer processing 5.4
COc1cccc(NC(=O)Nc2nnc(COc3ccccc3F)s2)c1	Dicer processing 5
Nc1nonc1C(=O)NCCNC(=O)c1cccc(Br)c1	Dicer processing 5.23
CC(C)C(=O)N(c1ccc2oc(=O)sc2c1)S(=O)(=O)c1ccc(Br)cc1	none
CN(C)CCCNCC(O)Cn1c2ccc(Cl)cc2c2cc(Cl)ccc21 (stereo unspecified)	none
Cc1cc(C)nc(Nc2nc(-c3ccc(O)c(O)c3)cs2)n1	Dicer processing 8.6
Fc1ccc(/C=N/Nc2c(Cl)cc(C(F)(F)F)cc2Cl)cc1Cl	none
CCOC(=O)C(=CNc1cc(C(F)(F)F)ccc1N1CCCCC1)C(=O)OCC	none
C=CCSc1nc2c(c(=O)n1CC)C1(CCCC1)Cc1ccccc1-2	none
O=C(NC(=O)c1ccc(-c2cccs2)s1)SCc1cccs1	none
CCNC(=O)c1c(C)nc2ccccn12	none
COc1cccc(-c2cc(C(F)(F)F)n3nc(N)nc3n2)c1	none
Cc1cc2n(n1)C(c1ccc(O)cc1O)Nc1ccccc1-2 (stereo unspecified)	none
Cc1ccc2[nH]c(=O)c(-c3ccccc3)c(O)c2c1	none
CNC(=O)Nc1c(C)n(C)n(-c2ccccc2)c1=O	none
CCOC(=O)c1cnc(O/N=C/c2ccc(C#N)cc2)nc1C(F)(F)F	none
CCc1ccc(C(=O)CSc2nc3nc(C)cc(C)c3c(=O)[nH]2)cc1	none
N=C1C(c2nc3ccccc3s2)=C(O)CN1Cc1ccccc1	none
Cc1cc(C)c2c(c1)-c1cc(C)nn1C(c1ccc(O)cc1O)N2 (stereo unspecified)	none
Cc1nn(-c2ccccc2)c2[nH]c(=O)c(C#N)c(-c3ccccc3)c12	none
CCOC(=O)CSc1sc(C(C)=O)cc1[N+](=O)[O-]	none
Cc1[nH]nc2c1C1(C(=O)Nc3ccccc31)C(C#N)=C(N)O2 (stereo unspecified)	none
O=C(CSc1nnc(SCc2cccc(C(F)(F)F)c2)s1)N1CCC(C(F)(F)F)CC1	none
CCN1C(=O)C2(/C(=C(/O)c3ccc(C)cc3)C(=O)C(=O)N2CCCN2CCOCC2)c2ccccc21 (stereo unspecified)	none
COc1ccc(O)c(C2=NN3C(C2)c2ccccc2OC3c2ccccc2F)c1 (stereo unspecified)	Dicer processing 6.9
Nc1ccccc1Sc1nc2cc(Cl)ccc2s1	none
Brc1cccc(-c2nc3ccccc3[nH]2)c1	none
CC(C)(C)OC(=O)NCCNc1ccc(C(F)(F)F)cc1[N+](=O)[O-]	none
CCOC(=O)CSc1nnc(-c2ccc(C)cc2)o1	none
CSCCC1Oc2ccccc2C2CC(c3cc(C)ccc3O)=NN12 (stereo unspecified)	none
CC1(C)CC(=O)C2=C(C1)Nc1cc3c(cc1C2c1ccc(Br)cc1)OCO3 (stereo unspecified)	Dicer processing 4.7
CC1CN(CN2C(=O)c3ccccc3C2=O)CC(C)O1 (stereo unspecified)	Dicer processing 3.4
O=C1CC(S(=O)(=O)c2ccccc2)C(=O)N1c1cc(Cl)cc(Cl)c1 (stereo unspecified)	none
O=C(Nc1nnc(-c2ccc(F)cc2)s1)c1ccc(F)cc1	none
COc1ccc(C2Oc3c(OC)cccc3C3CC(c4ccccc4O)=NN32)c(OC)c1 (stereo unspecified)	none
COc1cc(C)nc(N(CCO)CCO)n1	Dicer processing 5.9
COc1ccc(C2NC(C(=O)O)CS2)c(OC)c1 (stereo unspecified)	none
CCOc1ccc2nc(NC(=O)Nc3ccc(F)cc3)sc2c1	none
COc1c(-c2ccccc2)oc2ccccc2c1=O	none
Cn1nc(C(F)(F)F)cc1-c1ccc(/C=C(\C#N)S(=O)(=O)c2ccc(C(F)(F)F)cn2)s1	none
CC1(C)CC(=O)C2=C(C1)Nc1ccccc1NC2c1ccccc1F (stereo unspecified)	none
CCN(CC)C(=S)Oc1c(C)c(C)nc(=S)n1CCCOC	Dicer processing 9.4
